Records with an inconclusive call do not appear. Entries that show only a call come without a potency. Calls of active or inactive are those of the source. Calls follow the shape of the dose curve; as a rule, active = well fitted curve in the direction sought with a large enough effect; inconclusive = small, poorly fitted or top-dose-only effect, or another doubt; inactive = no such curve, though single readings can be large; an effect the other way counts as inactive or inconclusive.
assay: Confirmation and Secondary Assay for Modulators of Hemoglobin Beta Chain Splicing at IVS2 654 locus (AID 910); conditions: HeLa EGFP-654 splicing reporter, GFP fluorescence, 48 h; series mostly up to 46.1 µM;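 also: HeLa cells stably carrying EGFP split by mutant beta-globin IVS2-654 intron; per-well total GFP intensity by laser scanning cytometry after 2-day treatment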
Summary of the method: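 Readout: per-well total peak green fluorescence (488 nm ex, 500–520 nm em) from objects 5–250 µm, reflecting correct splicing of an EGFP-654 reporter. Compounds were applied for 2 days at 37 °C to overnight-plated HeLa EGFP-654 cells; controls were DMSO and 500 nM IVS2-654 PNA.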

SMILES | Potency
CC(Cc1ccc(O)cc1)NCC(O)c1cc(O)cc(O)c1 (stereo not drawn) | inactive
COC(C)(C)CCCC(C)C/C=C/C(C)=C/C(=O)OC(C)C (stereo not drawn) | inactive
CC(=O)[O][Hg][c]1ccccc1 | inactive
CCC(=O)OC1CCC2C3CCC4=CC(=O)CC[C@@]4(C)C3CC[C@]12C (stereo partly drawn) | inactive

assay: Cell Viability - LYMP2-001 (AID 921); conditions: LYMP2-001 lymphoblastoid cell viability; series mostly up to 92.2 µM;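 also: cells exposed to compound for 24 h at 37 °C; nearly all actives have a fitted effect of over 70% in size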; also: potency is read from the fitted curve at half-maximal effect
Summary of the method: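 A lymphoblastoid cell line of human origin was treated with library compounds across a concentration series for 24 hours, and viable cell number was estimated from ATP-driven luciferase light output. Hill modeling gave AC50.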

SMILES | Potency
Nc1ccc(Sc2ccc(N)cc2)cc1 | inactive
COC(C)(C)CCCC(C)C/C=C/C(C)=C/C(=O)OC(C)C (stereo not drawn) | inactive
O=S(=O)(c1ccc(Cl)cc1)c1ccc(Cl)cc1 | inactive
CC(C)(O)C(=O)Nc1ccc([N+](=O)[O-])c(C(F)(F)F)c1 | inactive
CCOP(=O)(NC(C)C)Oc1ccc(SC)c(C)c1 (stereo not drawn) | inactive
O=[N+]([O-])c1c2ccccc2cc2ccccc12 | inactive
CCCCOC(=O)c1ccccc1C(=O)OCc1ccccc1 | inactive
CCCCC(CC)COC(=O)c1ccccc1C(=O)OCC(CC)CCCC (stereo not drawn) | inactive
c1cc2ccc3cccc4ccc(c1)c2c34 | inactive
CC(=O)[O][Hg][c]1ccccc1 | 501 nM (active)

assay: Confirmation and Secondary Assay for Modulators of Hemoglobin Beta Chain Splicing at IVS2 705 locus (AID 930); conditions: HeLa EGFP-705 splicing reporter, GFP fluorescence, 48 h; series mostly up to 46.1 µM;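 also: HeLa cells stably expressing the EGFP-705 splicing reporter; GFP fluorescence per well restored by corrected splicing of the IVS2-705 intron in EGFP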
Summary of the method: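 Stable HeLa line with EGFP disrupted by mutant beta-globin intron 2 (705). Overnight attachment, then 2 days of compound at 37C, 5% CO2. Signal: peak GFP intensity summed over objects 5-250 µm.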

SMILES | outcome
CC(Cc1ccc(O)cc1)NCC(O)c1cc(O)cc(O)c1 (stereo not drawn) | inactive
COC(C)(C)CCCC(C)C/C=C/C(C)=C/C(=O)OC(C)C (stereo not drawn) | inactive
CC(=O)[O][Hg][c]1ccccc1 | inactive
CCC(=O)OC1CCC2C3CCC4=CC(=O)CC[C@@]4(C)C3CC[C@]12C (stereo partly drawn) | inactive

assay: MultiTox-Fluor Cytotoxicity Assay - LYMP1-001 - Dead Cells (AID 946); conditions: LYMP1-001 lymphoblastoid cells, dead-cell protease fluorescence; series mostly up to 92.2 µM;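 also: cells exposed to compound for 16 h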
Summary of the method: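 Seed 2500 LYMP1-001 cells/well, incubate 5 hr at 37 C; add compound, 16 hr at 37 C; add MultiTox-Fluor reagent, 60 min RT; read dead-cell fluorescence Ex/Em=485/520. Normalize to DMSO and 15 uM tetraoctylammonium bromide.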

SMILES | outcome
Nc1ccc(Sc2ccc(N)cc2)cc1 | inactive
COC(C)(C)CCCC(C)C/C=C/C(C)=C/C(=O)OC(C)C (stereo not drawn) | inactive
O=S(=O)(c1ccc(Cl)cc1)c1ccc(Cl)cc1 | inactive
CC(C)(O)C(=O)Nc1ccc([N+](=O)[O-])c(C(F)(F)F)c1 | inactive
CCOP(=O)(NC(C)C)Oc1ccc(SC)c(C)c1 (stereo not drawn) | inactive
O=[N+]([O-])c1c2ccccc2cc2ccccc12 | inactive
Nc1ccc(Cl)cc1N | inactive
CCCCOC(=O)c1ccccc1C(=O)OCc1ccccc1 | inactive
CCCCC(CC)COC(=O)c1ccccc1C(=O)OCC(CC)CCCC (stereo not drawn) | inactive
c1cc2ccc3cccc4ccc(c1)c2c34 | inactive

assay: MultiTox-Fluor Cytotoxicity Assay - LYMP1-001 - Live Cells (AID 947); conditions: LYMP1-001 lymphoblastoid cells, live-cell protease fluorescence viability; series mostly up to 92.2 µM; also: potency is read from the fitted curve at half-maximal effect

SMILES | Potency
Nc1ccc(Sc2ccc(N)cc2)cc1 | inactive
COC(C)(C)CCCC(C)C/C=C/C(C)=C/C(=O)OC(C)C (stereo not drawn) | inactive
O=S(=O)(c1ccc(Cl)cc1)c1ccc(Cl)cc1 | inactive
CC(C)(O)C(=O)Nc1ccc([N+](=O)[O-])c(C(F)(F)F)c1 | inactive
O=[N+]([O-])c1c2ccccc2cc2ccccc12 | inactive
Nc1ccc(Cl)cc1N | inactive
CCCCOC(=O)c1ccccc1C(=O)OCc1ccccc1 | inactive
CCCCC(CC)COC(=O)c1ccccc1C(=O)OCC(CC)CCCC (stereo not drawn) | inactive
c1cc2ccc3cccc4ccc(c1)c2c34 | inactive
CC(=O)[O][Hg][c]1ccccc1 | 5010 nM (active)

Source: PubChem BioAssay (NCATS)
